# Measurements: the supplement of paper PMC4466140
# Target: AgAbp1
# Test: SPOT peptide array binding signal intensity (averaged, normalized) (arbitrary units (background-subtracted, floor 0; scale differs between SH3 domains)); higher = stronger binding of the SH3 domain to the peptide
# Summary of the method: (§1)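 Binding signal is given in arbitrary units that differ between domains and is the normalized, background-subtracted spot intensity averaged across replicates. Each GST-SH3 fusion from one of four yeast species was made in E. coli BL21(DE3), purified on glutathione Sepharose and incubated at 10 μg/ml overnight at 4°C on cellulose-bound synthetic 15-mer peptides in which cysteines were replaced by serines. Detection used anti-GST antibody, an HRP anti-mouse secondary and luminol, followed by imaging and Genespotter quantification.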
row,Binder,SPOT peptide array binding signal intensity
1,RKRAPTPPAPSRSEK,639

# Target: AgBbc1
# Test: as above
# Summary of the method: as §1
row,Binder,SPOT peptide array binding signal intensity
1,RKRAPTPPAPSRSEK,146

# Target: AgBem1-D1
# Test: as above
# Summary of the method: as §1
row,Binder,SPOT peptide array binding signal intensity
1,RKRAPTPPAPSRSEK,112

# Target: AgBzz1-D1
# Test: as above
# Summary of the method: as §1
row,Binder,SPOT peptide array binding signal intensity
1,RKRAPTPPAPSRSEK,128

# Target: AgBzz1-D2
# Test: as above
# Summary of the method: as §1
row,Binder,SPOT peptide array binding signal intensity
1,RKRAPTPPAPSRSEK,98

# Target: AgCyk3
# Test: as above
# Summary of the method: as §1
row,Binder,SPOT peptide array binding signal intensity
1,RKRAPTPPAPSRSEK,2

# Target: AgFus1
# Test: as above
# Summary of the method: as §1
row,Binder,SPOT peptide array binding signal intensity
1,RKRAPTPPAPSRSEK,≤ 0

# Target: AgHof1
# Test: as above
# Summary of the method: as §1
row,Binder,SPOT peptide array binding signal intensity
1,RKRAPTPPAPSRSEK,25

# Target: AgHse1
# Test: as above
# Summary of the method: as §1
row,Binder,SPOT peptide array binding signal intensity
1,RKRAPTPPAPSRSEK,171

# Target: AgLsb1
# Test: as above
# Summary of the method: as §1
row,Binder,SPOT peptide array binding signal intensity
1,RKRAPTPPAPSRSEK,253

# Target: AgLsb4
# Test: as above
# Summary of the method: as §1
row,Binder,SPOT peptide array binding signal intensity
1,RKRAPTPPAPSRSEK,35.5

# Target: AgMyo5
# Test: as above
# Summary of the method: as §1
row,Binder,SPOT peptide array binding signal intensity
1,RKRAPTPPAPSRSEK,0.5

# Target: AgNbp2
# Test: as above
# Summary of the method: as §1
row,Binder,SPOT peptide array binding signal intensity
1,RKRAPTPPAPSRSEK,1300

# Target: AgRvs167
# Test: as above
# Summary of the method: as §1
row,Binder,SPOT peptide array binding signal intensity
1,RKRAPTPPAPSRSEK,4.33

# Target: AgSho1
# Test: as above
# Summary of the method: as §1
row,Binder,SPOT peptide array binding signal intensity
1,RKRAPTPPAPSRSEK,5

# Target: AgSla1-D1-D2
# Test: as above
# Summary of the method: as §1
row,Binder,SPOT peptide array binding signal intensity
1,RKRAPTPPAPSRSEK,167

# Target: AgSla1-D3
# Test: as above
# Summary of the method: as §1
row,Binder,SPOT peptide array binding signal intensity
1,RKRAPTPPAPSRSEK,21.8

# Target: CaAbp1-D1
# Test: as above
# Summary of the method: as §1
row,Binder,SPOT peptide array binding signal intensity
1,RKRAPTPPAPSRSEK,3830

# Target: CaAbp1-D2
# Test: as above
# Summary of the method: as §1
row,Binder,SPOT peptide array binding signal intensity
1,RKRAPTPPAPSRSEK,3240

# Target: CaBbc1
# Test: as above
# Summary of the method: as §1
row,Binder,SPOT peptide array binding signal intensity
1,RKRAPTPPAPSRSEK,426

# Target: CaBem1-D1
# Test: as above
# Summary of the method: as §1
row,Binder,SPOT peptide array binding signal intensity
1,RKRAPTPPAPSRSEK,306

# Target: CaBzz1-D1
# Test: as above
# Summary of the method: as §1
row,Binder,SPOT peptide array binding signal intensity
1,RKRAPTPPAPSRSEK,2860

# Target: CaBzz1-D2
# Test: as above
# Summary of the method: as §1
row,Binder,SPOT peptide array binding signal intensity
1,RKRAPTPPAPSRSEK,3180

# Target: CaCyk3
# Test: as above
# Summary of the method: as §1
row,Binder,SPOT peptide array binding signal intensity
1,RKRAPTPPAPSRSEK,12

# Target: CaFus1
# Test: as above
# Summary of the method: as §1
row,Binder,SPOT peptide array binding signal intensity
1,RKRAPTPPAPSRSEK,106

# Target: CaHof1
# Test: as above
# Summary of the method: as §1
row,Binder,SPOT peptide array binding signal intensity
1,RKRAPTPPAPSRSEK,0.25

# Target: CaHse1
# Test: as above
# Summary of the method: as §1
row,Binder,SPOT peptide array binding signal intensity
1,RKRAPTPPAPSRSEK,3.25

# Target: CaLsb1
# Test: as above
# Summary of the method: as §1
row,Binder,SPOT peptide array binding signal intensity
1,RKRAPTPPAPSRSEK,5.5

# Target: CaLsb4
# Test: as above
# Summary of the method: as §1
row,Binder,SPOT peptide array binding signal intensity
1,RKRAPTPPAPSRSEK,249

# Target: CaMyo5
# Test: as above
# Summary of the method: as §1
row,Binder,SPOT peptide array binding signal intensity
1,RKRAPTPPAPSRSEK,3.5

# Target: CaNbp2
# Test: as above
# Summary of the method: as §1
row,Binder,SPOT peptide array binding signal intensity
1,RKRAPTPPAPSRSEK,797

# Target: CaRvs167
# Test: as above
# Summary of the method: as §1
row,Binder,SPOT peptide array binding signal intensity
1,RKRAPTPPAPSRSEK,27.8

# Target: CaRvs167-3
# Test: as above
# Summary of the method: as §1
row,Binder,SPOT peptide array binding signal intensity
1,RKRAPTPPAPSRSEK,20.2

# Target: CaSho1
# Test: as above
# Summary of the method: as §1
row,Binder,SPOT peptide array binding signal intensity
1,RKRAPTPPAPSRSEK,4

# Target: CaSla1-D1-D2
# Test: as above
# Summary of the method: as §1
row,Binder,SPOT peptide array binding signal intensity
1,RKRAPTPPAPSRSEK,1150

# Target: CaSla1-D3
# Test: as above
# Summary of the method: as §1
row,Binder,SPOT peptide array binding signal intensity
1,RKRAPTPPAPSRSEK,≤ 0

# Target: ScAbp1
# Test: as above
# Summary of the method: as §1
row,Binder,SPOT peptide array binding signal intensity
1,RKRAPTPPAPSRSEK,187

# Target: ScBbc1
# Test: as above
# Summary of the method: as §1
row,Binder,SPOT peptide array binding signal intensity
1,RKRAPTPPAPSRSEK,114

# Target: ScBem1-D1
# Test: as above
# Summary of the method: as §1
row,Binder,SPOT peptide array binding signal intensity
1,RKRAPTPPAPSRSEK,21.5

# Target: ScBzz1-D1
# Test: as above
# Summary of the method: as §1
row,Binder,SPOT peptide array binding signal intensity
1,RKRAPTPPAPSRSEK,128

# Target: ScBzz1-D2
# Test: as above
# Summary of the method: as §1
row,Binder,SPOT peptide array binding signal intensity
1,RKRAPTPPAPSRSEK,26

# Target: ScCyk3
# Test: as above
# Summary of the method: as §1
row,Binder,SPOT peptide array binding signal intensity
1,RKRAPTPPAPSRSEK,9.5

# Target: ScFus1
# Test: as above
# Summary of the method: as §1
row,Binder,SPOT peptide array binding signal intensity
1,RKRAPTPPAPSRSEK,≤ 0

# Target: ScHof1
# Test: as above
# Summary of the method: as §1
row,Binder,SPOT peptide array binding signal intensity
1,RKRAPTPPAPSRSEK,0.75

# Target: ScHse1
# Test: as above
# Summary of the method: as §1
row,Binder,SPOT peptide array binding signal intensity
1,RKRAPTPPAPSRSEK,762

# Target: ScLsb1
# Test: as above
# Summary of the method: as §1
row,Binder,SPOT peptide array binding signal intensity
1,RKRAPTPPAPSRSEK,89.5

# Target: ScLsb2
# Test: as above
# Summary of the method: as §1
row,Binder,SPOT peptide array binding signal intensity
1,RKRAPTPPAPSRSEK,6

# Target: ScLsb3
# Test: as above
# Summary of the method: as §1
row,Binder,SPOT peptide array binding signal intensity
1,RKRAPTPPAPSRSEK,1010

# Target: ScLsb4
# Test: as above
# Summary of the method: as §1
row,Binder,SPOT peptide array binding signal intensity
1,RKRAPTPPAPSRSEK,31.5

# Target: ScMyo3
# Test: as above
# Summary of the method: as §1
row,Binder,SPOT peptide array binding signal intensity
1,RKRAPTPPAPSRSEK,5

# Target: ScMyo5
# Test: as above
# Summary of the method: as §1
row,Binder,SPOT peptide array binding signal intensity
1,RKRAPTPPAPSRSEK,1.5

# Target: ScNbp2
# Test: as above
# Summary of the method: as §1
row,Binder,SPOT peptide array binding signal intensity
1,RKRAPTPPAPSRSEK,2100

# Target: ScPex13
# Test: as above
# Summary of the method: as §1
row,Binder,SPOT peptide array binding signal intensity
1,RKRAPTPPAPSRSEK,30.5

# Target: ScRvs167
# Test: as above
# Summary of the method: as §1
row,Binder,SPOT peptide array binding signal intensity
1,RKRAPTPPAPSRSEK,544

# Target: ScSho1
# Test: as above
# Summary of the method: as §1
row,Binder,SPOT peptide array binding signal intensity
1,RKRAPTPPAPSRSEK,172

# Target: ScSla1-D1-D2
# Test: as above
# Summary of the method: as §1
row,Binder,SPOT peptide array binding signal intensity
1,RKRAPTPPAPSRSEK,1970

# Target: ScSla1-D3
# Test: as above
# Summary of the method: as §1
row,Binder,SPOT peptide array binding signal intensity
1,RKRAPTPPAPSRSEK,46.5

# Target: SpAbp1-D1
# Test: as above
# Summary of the method: as §1
row,Binder,SPOT peptide array binding signal intensity
1,RKRAPTPPAPSRSEK,1150

# Target: SpBbc1
# Test: as above
# Summary of the method: as §1
row,Binder,SPOT peptide array binding signal intensity
1,RKRAPTPPAPSRSEK,≤ 0

# Target: SpBzz1-D1
# Test: as above
# Summary of the method: as §1
row,Binder,SPOT peptide array binding signal intensity
1,RKRAPTPPAPSRSEK,428

# Target: SpBzz1-D2
# Test: as above
# Summary of the method: as §1
row,Binder,SPOT peptide array binding signal intensity
1,RKRAPTPPAPSRSEK,157

# Target: SpCyk3
# Test: as above
# Summary of the method: as §1
row,Binder,SPOT peptide array binding signal intensity
1,RKRAPTPPAPSRSEK,≤ 0

# Target: SpHof1
# Test: as above
# Summary of the method: as §1
row,Binder,SPOT peptide array binding signal intensity
1,RKRAPTPPAPSRSEK,140

# Target: SpHof1-2
# Test: as above
# Summary of the method: as §1
row,Binder,SPOT peptide array binding signal intensity
1,RKRAPTPPAPSRSEK,5.75

# Target: SpHof1-3
# Test: as above
# Summary of the method: as §1
row,Binder,SPOT peptide array binding signal intensity
1,RKRAPTPPAPSRSEK,486

# Target: SpHse1
# Test: as above
# Summary of the method: as §1
row,Binder,SPOT peptide array binding signal intensity
1,RKRAPTPPAPSRSEK,123

# Target: SpLsb1
# Test: as above
# Summary of the method: as §1
row,Binder,SPOT peptide array binding signal intensity
1,RKRAPTPPAPSRSEK,39.2

# Target: SpLsb4
# Test: as above
# Summary of the method: as §1
row,Binder,SPOT peptide array binding signal intensity
1,RKRAPTPPAPSRSEK,1110

# Target: SpMyo1
# Test: as above
# Summary of the method: as §1
row,Binder,SPOT peptide array binding signal intensity
1,RKRAPTPPAPSRSEK,4.5

# Target: SpNbp2
# Test: as above
# Summary of the method: as §1
row,Binder,SPOT peptide array binding signal intensity
1,RKRAPTPPAPSRSEK,67.5

# Target: SpPex13
# Test: as above
# Summary of the method: as §1
row,Binder,SPOT peptide array binding signal intensity
1,RKRAPTPPAPSRSEK,≤ 0

# Target: SpRvs167
# Test: as above
# Summary of the method: as §1
row,Binder,SPOT peptide array binding signal intensity
1,RKRAPTPPAPSRSEK,450

# Target: SpSla1-D1-D2
# Test: as above
# Summary of the method: as §1
row,Binder,SPOT peptide array binding signal intensity
1,RKRAPTPPAPSRSEK,199

# Target: SpSla1-D3
# Test: as above
# Summary of the method: as §1
row,Binder,SPOT peptide array binding signal intensity
1,RKRAPTPPAPSRSEK,≤ 0
